This is a sample that favours compounds with a hit; in the whole collection about 32% have one here.
PostGolgi yeast: growth inhibition of a yeast mutant, post-Golgi transport screen. post-Golgi transport phenotypic cell assay. inhibition, % at 10 µM. hit rate 0.9% among 98,000. AID 739;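 note: yeast cells grown in 1536-well plates; yeast grown about 18 h at 30C before absorbance read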
CYP2C9 inhib: human CYP2C9 inhibition; P11712; inhibition, % at 5 µM; hit rate 20% among 96,000; CYP2C9 Supersomes, luciferin-H conversion, luminescence;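 active = blocking of liver enzyme CYP2C9 beyond about 50% at 5 µM, limit read from the data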
Target sequence (P11712 whole entry, looked up): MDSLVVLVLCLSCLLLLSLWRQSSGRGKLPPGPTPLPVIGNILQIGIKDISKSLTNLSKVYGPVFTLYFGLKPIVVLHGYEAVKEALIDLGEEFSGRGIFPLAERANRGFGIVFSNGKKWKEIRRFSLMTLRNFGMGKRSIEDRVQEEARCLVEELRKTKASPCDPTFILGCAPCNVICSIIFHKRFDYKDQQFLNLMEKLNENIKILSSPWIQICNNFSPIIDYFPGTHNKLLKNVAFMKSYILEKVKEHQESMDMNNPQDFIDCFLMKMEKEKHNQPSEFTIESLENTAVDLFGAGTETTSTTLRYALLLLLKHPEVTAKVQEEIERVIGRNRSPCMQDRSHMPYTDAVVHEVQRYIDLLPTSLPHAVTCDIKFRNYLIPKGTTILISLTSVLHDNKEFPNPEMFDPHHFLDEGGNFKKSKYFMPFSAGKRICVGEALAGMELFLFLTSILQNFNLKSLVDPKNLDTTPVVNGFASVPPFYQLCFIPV
CYP2C9 act: increases human cytochrome P450 2C9 activity | recombinant CYP2C9, luciferin-H conversion, luminescence; active compounds read high; factor 1 = untreated enzyme, 0 = blocked | activation factor at 5 µM | hit rate 1.4% among 96,000;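 active = activation factor of 2 or more for CYP2C9 at a 5 µM dose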
PostGolgi ctrl: growth of the yeast control strain, post-Golgi counter-screen; inhibition, % at 10 µM; AID 738; efflux-deficient yeast background strain, growth absorbance A615, 16 h; hit rate 5% among 98,000
CYP2C19 act: increases human CYP2C19 enzyme activity | 96,000 tested, under 10 active | P33261 | activation factor at 5 µM | recombinant CYP2C19, luciferin-H EGE luminescence; active compounds read high; 0 = fully inhibited enzyme, 1 = untreated enzyme | AID 1025;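 active = activation factor of at least 2 at 5 µM in the primary screen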
CYP2C19 inhib: blocks human cytochrome P450 2C19 | P33261 | CYP2C19 Supersomes, luciferin-H EGE luminescence, 30 min | inhibition, % at 5 µM | hit rate 21% among 96,000;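 active = CYP2C19 inhibition above a set limit at 5 µM in the primary screen, cut at about 50% in these data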
Hits are given with their value; . = inactive; / = no result given. Cut-off read from the data, not from the text of the source, unless noted: active = inhibition above about 30%; inactive = the rest.

SMILES | PostGolgi yeast | CYP2C9 inhib | CYP2C9 act | PostGolgi ctrl | CYP2C19 act | CYP2C19 inhib
CCC(C)[C@H](NC(=O)NC1CCCc2ccccc21)C(=O)O (some centres not stated) | . | . | . | . | . | .
Cn1c(=O)c2c(nc(CN3CCN(C(=O)c4ccco4)CC3)n2CCc2ccccc2)n(C)c1=O | . | . | . | . | . | .
COc1ccc(S(=O)(=O)N2CCCC(C(=O)N3CCOCC3)C2)cc1C (configuration not stated) | . | . | 2.2 | . | . | .
COc1ccc(-c2oc3ncn4nc(Cc5ccccc5)nc4c3c2-c2ccc(OC)cc2)cc1 | . | . | . | . | . | .
CCOc1ccc(NC(=O)C2=C(C)C(=O)OC23CCC(C)CC3)cc1 (configuration not stated) | . | 69.3 | . | . | . | 89.7
CCCCSc1nnc(-c2cc(Br)ccc2N)c(=O)[nH]1 | . | . | . | 35.7 | . | .
O=C(Nc1ncc(Cl)cn1)c1cccs1 | . | . | . | . | . | .
CC1CCN(Cc2ccc(-c3nn[nH]n3)cc2)CC1 | . | . | . | . | . | .
COC(=O)c1sc(NC(=O)CSc2nncs2)c(C(=O)OC)c1C | . | 66.5 | . | . | . | .
CCOC(=O)N1CCN(C(=O)c2cccc(OC)c2OC)CC1 | . | . | . | . | . | .
CCCn1nnnc1SCC(=O)c1ccc(NC(C)=O)cc1 | . | . | . | . | . | .
C=CCc1ccccc1OCC(O)CN(C(C)C)C(C)C (configuration not stated) | . | . | . | . | . | .
CSc1nsc(SCC(=O)Nc2ccc(C(C)=O)cc2)n1 | . | 57 | . | . | . | .
CCOC(=O)CSc1nc2ccccc2n1CC(=O)NC(C)(C)C | . | . | . | . | . | .
N#Cc1c(NC(=O)Cn2c(=O)oc3ccccc32)oc(-c2ccccc2)c1-c1ccccc1 | . | 76 | . | . | . | .
Cc1ccc(Nc2c(-c3ccc(C)o3)nc3cnccn23)cc1 | . | . | . | . | . | 57
CSc1nc(Cl)c(Cc2ccc(OC(C)C)cc2)c(N2CCOCC2)n1 | . | 61.8 | . | . | . | .
Cc1cc(C(=O)NCc2cccnc2)n(-c2ccccc2)n1 | . | . | . | . | . | 59.7
Cc1ccc(-c2nc3cccnc3o2)cc1NC(=O)COc1ccc(Cl)cc1C | . | 64 | . | . | . | .
O=S(=O)(c1ccc(N2CCOCC2)cc1)N1CCOCC1 | . | . | . | . | . | .
COC(=O)CC(NS(=O)(=O)c1cccs1)c1cccc2ccccc12 (configuration not stated) | . | . | . | . | . | 100.3
CC(=O)c1c(N2CCC(C(N)=O)CC2)nc(=S)n(-c2ccccc2)c1C | . | . | . | . | . | .
N#CC1=C(N)OC2=C(C(=O)CCC2)C1c1ccsc1 (configuration not stated) | . | . | . | . | . | 57
Cc1ccc(-c2cc(C(=O)N/N=C/c3c(C)nn(C)c3C)c3ccccc3n2)cc1C | . | 96.9 | . | . | . | 81.0
COC(=O)c1cc(NC(=O)C2COc3ccccc3O2)ccc1Cl (configuration not stated) | . | 72 | . | 30 | . | 95
SMILES | PostGolgi yeast | CYP2C9 inhib | CYP2C9 act | PostGolgi ctrl | CYP2C19 act | CYP2C19 inhib
COC(=O)Nc1ccc(S(=O)(=O)Nc2ccc(C)cc2)cc1 | 39.3 | . | . | 37.0 | . | .
CCOC(=O)N1CCN(c2ccc(S(=O)(=O)N(Cc3ccccc3)Cc3ccccc3)cn2)CC1 | 34 | . | . | . | . | .
Cn1c(SCC(=O)NC(=O)NCc2ccco2)nnc1C(F)(F)F | . | . | . | . | . | .
O=C1C2C3c4ccccc4C(c4ccccc43)C2C(=O)N1/N=C/c1cccc(O)c1 (configuration not stated) | . | . | . | . | . | .
CCOC(=O)c1c(C)[nH]c(C(=O)NNC(=O)c2ccccc2)c1C | . | . | . | . | . | .
O=C(NC1CCCCC1)n1c(=O)oc2ccc(Cl)cc21 | . | . | . | . | . | .
CCOc1c(Br)cc(C(N)=O)cc1OC | . | . | . | . | . | .
COc1cc(O)oc1C=Nc1ccc(Oc2ccccc2)cc1 | . | . | . | . | . | .
CC1CCCN(Cc2nc3c(c(=O)n(C)c(=O)n3C)n2CCCc2ccccc2)C1 (configuration not stated) | . | 62 | . | . | . | .
COC(=O)c1ccc(CSc2nnnn2-c2ccc(C)cc2C)o1 | . | 86 | . | . | . | 90
O=S(=O)(NCc1ccccc1)c1ccc2c(c1)OCCO2 | . | . | . | . | . | .
CCCCOC(=O)c1c(C)oc2ccc(NS(=O)(=O)c3ccc4c5c(cccc35)C(=O)N4)cc12 | . | 95.9 | . | . | . | 65.8
Cc1ccc(N(C(=O)C2CCCO2)C2C=CS(=O)(=O)C2)cc1Cl (configuration not stated) | . | . | . | . | . | .
CC(=O)C1=C(C)Nc2ncnn2C1c1ccccc1Cl (configuration not stated) | . | . | . | . | . | .
COc1cccc(-c2csc(N3CCN(C(=O)C4CCCCC4)CC3)n2)c1 | . | 58 | . | 38 | . | 77
Cc1ccc(C)c2c1[nH]c1ccc([N+](=O)[O-])cc12 | . | 61 | . | 54 | . | 78
COC(=O)Nc1ccc(S(=O)(=O)N2CCCc3ccccc32)cc1 | . | . | . | . | . | .
c1cnc(Oc2ccc(-c3nnco3)cc2)cn1 | . | . | . | . | . | 54
O=C(CCCO)c1ccc2c(c1)OCCO2 | . | . | . | . | . | .
COc1ccc(NC(=O)C2CCCN2C(=O)OCc2ccccc2)c(OC)c1 (configuration not stated) | . | . | . | . | . | .
CCOC(=O)CCc1c(C)nc2cc(C3CCCN(C(=O)OC(C)(C)C)C3)[nH]n2c1=O (configuration not stated) | . | . | . | . | . | .
c1cc(-c2noc(CC3CCCCC3)n2)ccn1 | . | 77 | . | . | . | 99
Cc1ccc(C(=O)CSC2=C(C#N)C(c3ccco3)C3=C(CCCC3=O)N2)cc1 (configuration not stated) | . | 92 | . | . | . | 88
CC(=O)C(C(C)=O)c1c(Cl)c(O)c(O)c2c(C(=O)c3ccccc3)coc12 | . | 86 | . | . | . | .
Nc1c(C(=O)Nc2ccc(Cl)cc2)oc2ccccc12 | . | 63 | . | . | . | 54
SMILES | PostGolgi yeast | CYP2C9 inhib | CYP2C9 act | PostGolgi ctrl | CYP2C19 act | CYP2C19 inhib
O=C(Nc1cc(C(F)(F)F)ccc1N1CCOCC1)C1Cc2ccccc2CN1C(=O)c1ccco1 (configuration not stated) | . | 96 | . | . | . | 90
Cc1nc(N2CCN(c3ccccc3)CC2)[nH]c(=O)c1Cc1cccc2ccccc12 | . | / | / | . | / | /
O=C(Cc1cccs1)NCc1ccco1 | . | . | . | . | . | .
CCOc1ccc(C(=O)Nc2cccc(-c3cc4ccccc4oc3=O)c2)cc1[N+](=O)[O-] | . | 65.2 | . | . | . | 81.5
O=C(COc1ccccc1)NCc1cccs1 | . | . | . | . | . | 57.9
O=C(O)CN1C(=O)c2cccc(Oc3ccc(Cl)cc3)c2C1=O | . | . | . | . | . | .
Nn1c(SCc2ccccc2)nnc1-c1ccccn1 | . | . | . | . | . | .
COC(=O)c1ccc(CSc2nnc(-c3ccncc3)o2)o1 | / | 76 | . | / | . | 91

Screening data from PubChem BioAssay.
